Source: PubChem (several laboratories)
Sampled rows, rich in hits. Any-hit rate of the full collection: about 8.7%.
Smad3 FoxH1 inh = Smad3 (human) transcription factor binding inhibition; P84022; TR-FRET Smad3/Dy647-FoxH1 peptide binding, europium anti-His; inhibition, % at 25 µM; actives 0.29% (n = 88,000);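 active means compounds that reduce the energy-transfer binding signal between the protein and its labelled peptide by more than half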;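 further: 0% = Smad3 plus labelled peptide maximal FRET and 100% = peptide-only background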
Target sequence (P84022 whole entry, looked up): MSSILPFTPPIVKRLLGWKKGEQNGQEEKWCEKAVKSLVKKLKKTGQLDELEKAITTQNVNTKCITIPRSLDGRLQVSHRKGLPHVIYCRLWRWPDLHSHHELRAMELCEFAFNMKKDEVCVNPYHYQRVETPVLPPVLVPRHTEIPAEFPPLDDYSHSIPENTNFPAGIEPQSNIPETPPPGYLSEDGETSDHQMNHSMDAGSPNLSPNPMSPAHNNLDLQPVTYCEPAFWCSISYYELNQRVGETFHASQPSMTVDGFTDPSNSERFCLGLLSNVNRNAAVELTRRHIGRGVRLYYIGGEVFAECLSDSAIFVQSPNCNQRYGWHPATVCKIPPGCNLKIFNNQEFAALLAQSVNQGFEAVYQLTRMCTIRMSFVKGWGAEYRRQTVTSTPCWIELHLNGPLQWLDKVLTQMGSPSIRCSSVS
DAT uptake mod = human DAT dopamine uptake with cocaine, either direction | Q01959 | LLC-PK1 hDAT cells, [14C]-dopamine uptake with cocaine IC80; actives deviate in either direction | B-score at 10 µM | actives 1.3% (n = 110,000) | AID 449768;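 active means Z score or B-score, a plate-position-corrected score, falls beyond the plate's 99.7% confidence bounds, in either direction; inactive means both scores lie inside the 99.7% bounds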;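 further: scored against the spread of the other compound wells on the same plate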
PostGolgi yeast = growth inhibition of a yeast mutant, post-Golgi transport screen. post-Golgi transport phenotypic cell assay. inhibition, % at 10 µM. actives 0.9% (n = 98,000). AID 739;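 further: yeast cells grown in 1536-well plates; yeast grown about 18 h at 30C before absorbance read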
Cav32 inh = blocks human Cav3.2 T-type calcium channel | actives 4% (n = 100,000) | Cav3.2-expressing cells, Fluo-4 calcium fluorescence FDSS; stronger effect = lower value | O95180 | B-score at 10 µM | AID 449739;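 active means single-dose well whose peak fluorescence ratio is a statistical outlier from its plate by either plate-standardised score or position-corrected B-score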
TNAP act mid DEA = activates human TNAP at intermediate phosphate acceptor concentration | 64,000 tested, under 10 active | P05186 | activation factor at 20 µM | purified TNAP, CDP-star luminescence, 100 mM DEA, 30 min; stronger effect = higher value; scale: 0 levamisole-inhibited, 1 vehicle-only enzyme | AID 813;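 active means activation factor of at least 2 at 20 µM, relative to controls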
PostGolgi ctrl = yeast control strain growth, post-Golgi counter-screen; actives 5% (n = 98,000); inhibition, % at 10 µM; efflux-deficient yeast background strain, growth absorbance A615, 16 h; AID 738
* hit, by the source's call; . = no result given; [ ] = another dose, or the depositor's remark. Unless noted, no stated cut-off is given here; in the data, active means inhibition above about 30%; inactive means the rest.

SMILES	Smad3 FoxH1 inh	DAT uptake mod	PostGolgi yeast	Cav32 inh	TNAP act mid DEA	PostGolgi ctrl
COc1cccc(CNc2ccc3c(c2)ncn3C(C)C)c1OC	-3	0.17	2	-0.055	1	-6
CCSc1nnc(NC(=O)C(C)(C(F)(F)F)C(F)(F)F)s1	1	-0.63	16	-3.2	0.8	23
Cc1nn2c(-c3ccccc3)nnc2c2ccccc12	7	0.13	-1	2.2	0.9	31*
Cc1ccc(Nc2nc(N)nc(CN3CCN(Cc4ccc5c(c4)OCO5)CC3)n2)cc1Cl	3	0.35	6	-5.2*	0.9	-5
CC(C)C(=O)N1CCC(CN=Cc2c(O)n(C3CCCCC3)c(=O)n(C3CCCCC3)c2=O)CC1	-9	3.2*	13	-11*	0.9	3
COc1ccc(N(C)C(=O)CCS(=O)(=O)c2cccc3nonc23)c(OC)c1	-3	0.061	-1	0.47	0.9	34*
CN1C[C@@H]2C(c3ccc(C(F)(F)F)cc3)C3(c4ccccc4)CC2(C3)[C@H]1c1ccccc1 (stereo not given in full)	.	-1	.	0.36	.	.
O=C1CCCC2=C1C(c1cccc(Br)c1)n1nc(-c3ccco3)nc1N2 (stereo not given)	-1	-0.38	.	.	0.9	.
COc1ccccc1C(=O)Oc1ccc(C(C)C)cc1	9	-0.56	0	-1.2	.	39*
c1ccc(-c2nc(-n3ccnc3)nc(-n3ccnc3)n2)cc1	9	1.8	4	0.79	1	11
CCOc1ccc(/C=N/n2c(SC)nnc(C(C)(C)C)c2=O)cc1	17	0.49	0	-0.11	.	18
Cc1cc(C)c(S(=O)(=O)N2CCC(C(=O)NCc3ccc(Cl)cc3Cl)CC2)c(C)c1	0	0.14	100*	-4.7*	.	89*
CCOC(=O)N1CCN(C(=O)CSCC(=O)Nc2nc(-c3ccc(OC)cc3)cs2)CC1	4	0.99	-12	-2.4	0.9	30*
CC(C)N1CC2(c3ccccc3)CN(C(C)C)CC(c3ccccc3)(C1)C2=O	3	0.025	-1	-3.4*	.	13
CCOC(=O)/C(C#N)=C\C=C1C=CN(C)C=C1	-24	-0.95	-20	-4.8*	.	5
O=C(CSCc1cccc(Cl)c1)N1CCN(Cc2ccc3c(c2)OCO3)CC1	-3	1.5	48*	-5.1*	.	28
COc1ccccc1-c1noc(-c2ccncc2)n1	1	1.4	16	0.2	0.9	-1
CCN(CC)c1ccc2c(c1)OC(N)=C(C#N)C2c1cccnc1 (stereo not given)	.	-1.8	11	-11*	0.9	17
CCOC1(NC(=O)c2ccccc2)C(C)=CC(=O)C=C1C	0	-0.0029	6	-0.066	0.9	1
Cc1occc1-c1nnc(SCC(=O)NCCc2ccccc2)n1C(C)c1ccccc1 (stereo not given)	8	2.7*	-2	-3.5	0.9	-2
Cn1c(SCC(=O)N2CCc3ccccc3C2)nnc1-c1cccs1	10	0.093	6	2.8	0.9	-2
COc1ccccc1NC(=O)c1ccc(NS(C)(=O)=O)cc1	1	-0.55	-9	-0.12	0.9	28
Cc1ccc(Cl)cc1N1CCN(Cc2nnnn2C2CCCCC2)CC1	-7	0.32	5	-5.2*	0.8	58*
COCCOc1ccc(C(F)(F)F)cc1Nc1nc2ccccc2o1	4	-0.39	-3	-1.4	0.9	54*
O=C(Nc1ccccc1C(=O)N/N=C/c1ccc(F)cc1)c1ccccc1Br	.	-0.76	7	0.95	.	21
SMILES	Smad3 FoxH1 inh	DAT uptake mod	PostGolgi yeast	Cav32 inh	TNAP act mid DEA	PostGolgi ctrl
Cc1cc(Nc2ccc(F)cc2Cl)n2nc(C)nc2n1	-1	-0.0079	11	0.44	1	32*
O=C(CN1CCOCC1)Nc1ccc(Oc2ccccc2)cc1	4	0.52	2	1.6	0.9	8
COc1cc(C)c(C(C)C)cc1S(=O)(=O)n1cnc(C)c1	6	-1.6	9	-4.8*	0.9	13
COC(=O)c1[nH]c2ccc(C)cc2c1NC(=O)CN1CCCc2ccccc21	19	1	-2	-2.9	0.9	48*
CC(C)Oc1ccc(/C=N/NC(=O)C(CSCc2ccccc2)NC(=O)c2ccc([N+](=O)[O-])cc2)cc1 (stereo not given)	-4	-6*	.	-7.4*	.	.
COCCCNS(=O)(=O)c1ccc2c3c(cccc13)C(=O)S2	9	-0.48	6	-0.47	1	15
FC(F)(F)c1ccc(N2CCN(c3cc(-c4ccccc4)nc4ncnn34)CC2)nc1	.	-1	11	-2	0.9	57*
C=CCc1cc(C)ccc1OCC(O)CN1CCN(c2ccccc2)CC1 (stereo not given)	-8	0.31	3	-4.6*	1	15
COc1ccccc1/C=N/NC(=O)CC(=O)Nc1ccc(Cl)c(Cl)c1	.	-0.0084	-5	-5.3*	.	20
O=C1c2ccccc2C(O)N1Cc1ccc2c(c1)OCO2 (stereo not given)	11	-0.49	-1	0.55	0.9	3
Cc1ccc(CNc2ccc3c(c2)OCO3)c(C)c1	-16	0.087	-2	-1.8	0.9	39*
CCn1c(SCC(=O)Nc2nc3c(s2)CCCC3)nnc1-c1ccccc1	2	3.7*	-3	-1.5	0.9	0
CC(C)[C@H](Nc1nc(-c2ccccc2)nc2c1oc1ccccc12)C(=O)O	9	0.85	15	-0.55	.	5
CCc1ccc(CNC(=O)C(=O)NCCc2ccc(OC)c(OC)c2)cc1	.	0.61	.	-5.3*	.	.
CCCCOc1ccc(-c2nnn(C(C)C(=O)OCC)n2)cc1 (stereo not given)	12	0.25	8	-0.93	0.9	4
CCN(CC)CCN(Cc1cc2cc3c(cc2[nH]c1=O)OCCO3)C(=O)NC1CCCCC1	3	0.021	4	-0.58	1	15
O=C(CSc1nc2scc(-c3ccco3)c2c(=O)n1-c1ccccc1)NCC1CCCO1 (stereo not given)	-2	-0.083	3	-2.9	0.9	4
CSc1nc(C)cc(C)c1C(N)=O	3	-0.67	.	-0.62	.	.
Cc1ccc(/C=C/C(=O)C2C(=O)c3ccccc3C2=O)cc1	.	0.015	0	0.28	.	0
COC(=O)c1ccc(Cn2nc(C(F)(F)F)cc2C)cc1	-4	-0.35	9	-0.49	.	15
CCOC(=O)N1CCN(C(=O)CSCC(=O)N=c2sc3cc(OC)ccc3n2C)CC1	.	.	.	.	0.9	.
CCOC(=O)N1CCN(C(=O)c2ccc3c(c2)sc2nc(-c4ccccc4)cn23)CC1	.	0.79	-4	0.073	0.9	6
CN(C)c1ccc(-c2nnn(Cc3ccccc3Br)n2)cc1	0	-1.3	1	0.05	0.8	31*
